Compound activity as filed in PubChem BioAssay.
CHT block: human CHT choline transport inhibition; CHT-expressing cells, membrane potential dye, choline response; hits give low values; B-score at 10 µM; hit rate 0.86% among 310,000; AID 488975;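 active means B-score over 3 SD under the library average, and starting fluorescence ratio not unusually high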;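 further: choline stimulus applied at its EC90 after an EC20 pre-addition; B-score computed on integrated fluorescence ratio after choline addition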
Target sequence (Q9GZV3 whole entry, looked up): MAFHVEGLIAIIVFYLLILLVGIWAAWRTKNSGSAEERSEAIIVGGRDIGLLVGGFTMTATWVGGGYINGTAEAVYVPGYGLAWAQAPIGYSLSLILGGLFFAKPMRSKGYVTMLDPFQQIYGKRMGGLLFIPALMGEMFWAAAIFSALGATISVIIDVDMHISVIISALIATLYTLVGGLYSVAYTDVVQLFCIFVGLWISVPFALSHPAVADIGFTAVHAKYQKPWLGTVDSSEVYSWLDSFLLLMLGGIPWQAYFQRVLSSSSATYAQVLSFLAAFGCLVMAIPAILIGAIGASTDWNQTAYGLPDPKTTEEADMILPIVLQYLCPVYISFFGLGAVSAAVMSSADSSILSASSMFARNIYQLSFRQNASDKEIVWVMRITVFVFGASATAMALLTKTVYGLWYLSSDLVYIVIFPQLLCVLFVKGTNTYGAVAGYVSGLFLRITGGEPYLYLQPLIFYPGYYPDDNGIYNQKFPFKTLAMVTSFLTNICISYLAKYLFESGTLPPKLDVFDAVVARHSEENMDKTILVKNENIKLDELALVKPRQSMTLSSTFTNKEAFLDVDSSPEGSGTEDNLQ
TMEM16A inh: mouse TMEM16A channel inhibition, primary screen; Q8BHY3; HEK293 TMEM16A/YFP iodide influx fluorescence, ionomycin; normalized B-score (activity score, 25-100; higher = stronger inhibition) at 10 µM; hit rate 1.2% among 310,000; AID 588511;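 active means ratio plate-corrected score three or more library SD toward inhibition, starting fluorescence score within five deviations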;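 further: score derived from kinetic fluorescence span divided by baseline fluorescence per well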
ANO1 activ: mouse TMEM16A channel activation, primary screen; B-score at 10 µM; Q8BHY3; hit rate 0.3% among 340,000; HEK293 TMEM16A/YFP-H148Q/I152L, iodide quench fluorescence; hits give low values;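 active means fluorescence-ratio B-score plate-corrected deviation score at least 3 library SD below zero, with starting fluorescence score within 5 deviations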;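 further: channel opened by trigger with iodide after compound preincubation; score built on the fluorescence ratio of max minus min over baseline; more negative score means more quench and so TMEM16A activation or potentiation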
CHT PAM: allosteric activators of human choline transporter CHT | Q9GZV3 | CHT-expressing cells, membrane potential dye, choline EC20; hits give high values; LV-AA mutant CHT in HEK293 cells | B-score at 10 µM | hit rate 0.49% among 310,000 | AID 488977;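 active means initial fluorescence not abnormally high and integrated response B-score, plate-corrected, over 3 SD above library mean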
CHT act confirm: human CHT activation, confirmatory screen | activation, % at 10 µM | CHT-expressing cells, membrane potential dye fluorescence (FDSS); % of choline EC20–EC90 response window; HEK293 expressing CHT LV-AA mutant; choline added at its EC20 | shares compounds with CHT PAM | hit rate 91% among 2,500;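 active means primary screen active, with duplicate mean activation above negative control mean plus 3 SD, cut at about 11% in these data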
HEK293 MP dye: counter-screen for CHT activators: effect in parental HEK293 cells; shares compounds with CHT PAM; membrane potential dye fluorescence (FDSS); measured after EC20 choline addition; ratio readout change at 10 µM, hits read low; hit rate 62% among 2,500;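 active means duplicate-averaged ratio beyond 3 SD from buffer wells, up or down, though filed actives are nearly all decreases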
Starred values were filed as active, the others as inactive; i = inactive; / = no result given. Sampled rows, rich in hits. Any-hit rate of the full collection: about 2.3%.

SMILES	CHT block	TMEM16A inh	ANO1 activ	CHT PAM	CHT act confirm	HEK293 MP dye
CN1CCCC(n2nc(Cc3ccc(Cl)cc3)c3ccccc3c2=O)CC1 (stereo unspecified)	i	i	i	i	44*	-30*
O=C(NCc1ccccc1)C(c1cccs1)N(C(=O)c1csnn1)C1CC1 (stereo unspecified)	i	i	i	i	/	/
C/C(=N\N=C(N)N)c1cccc([N+](=O)[O-])c1	i	i	i	6.4*	27*	-57*
Nc1nc(NCCO)nc(NCC2CCCO2)c1[N+](=O)[O-] (stereo unspecified)	i	i	i	i	/	/
Cc1[nH]c2ccccc2c1/C=N/Nc1ccc([N+](=O)[O-])cc1	i	i	i	i	17*	i
CCn1c(=O)c2sccc2n(Cc2cc(C(=O)OC)ccc2OC)c1=O	i	i	i	i	36*	i
CC1CCN(C(=O)COC(=O)c2cccs2)CC1	/	/	i	/	/	/
COc1ccc([N+](=O)[O-])cc1N(CC(O)CN(CC(C)C)CC(C)C)S(=O)(=O)c1ccccc1 (stereo unspecified)	i	i	i	13*	42*	i
N=c1c2c(n(Cc3ccc(Cl)cc3)c3c1CCC3)CCC2	i	i	i	8.1*	51*	-42*
O=C(NC1CCCCC1)C(c1ccco1)N(Cc1cccnc1)C(=O)C1COc2ccccc2O1 (stereo unspecified)	i	i	i	i	13*	i
O=C(c1cc([N+](=O)[O-])ccc1N1CCOCC1)N1CCN(c2ccccc2)CC1	i	i	i	12*	48*	i
CCN1CCN(c2c(Cl)cccc2NC(=O)c2ccco2)CC1	i	i	i	7.6*	54*	-33*
Cc1cc(N2CCN(C3CCCCC3)CC2)n2nc(C)nc2n1	i	i	i	8.9*	56*	-56*
COc1ccc(Nc2c(-c3ccc(OC)cc3)nc3cnccn23)cc1	i	i	i	i	/	/
COc1ccc(-c2cc(C(=O)NNC(=O)c3csc(N4CCOCC4)n3)c3ccccc3n2)cc1	i	i	i	i	/	/
Cc1nn(CC(=O)N2CCN(c3ccc(Cl)cc3)CC2)c(=O)c2cccn12	i	i	i	i	/	/
COc1ccc(Br)cc1/C=C/C(=O)NC(=S)Nc1ccc(Cl)c(C(=O)O)c1	i	i	i	i	/	/
COc1ccc(COc2ccccc2C(=O)NCc2ccccc2)cc1F	i	i	i	i	/	/
COC(CN(C)S(=O)(=O)c1cc2c3c(c1)CCN3C(=O)CC2)OC	i	i	i	i	/	/
CN1CCCCC1=NCCCn1cnc2c1c(=O)n(C)c(=O)n2C	i	i	i	7.2*	47*	-49*
CC(C)(C)C(=O)CNS(=O)(=O)c1ccc(S(=O)(=O)NC2CC2)cc1	i	i	i	i	/	/
Cc1cc(Oc2ccc3ccccc3c2)nc(SCC(=O)c2ccccc2)n1	i	i	i	8*	53*	i
C=C[C@@]1(C)CCC(/C(C)=C/C=C/C(C)(C)O)C[C@@H]1C(=C)C (stereo partly specified)	/	/	i	/	/	/
Cc1cc(C)nc(/N=C(\N)Nc2ccc(S(=O)(=O)Nc3nc(C)cc(C)n3)cc2)n1	i	i	/	8.7*	59*	-58*
Cc1c(C(=O)NCC2CCCO2)cccc1[N+](=O)[O-] (stereo unspecified)	i	i	i	i	/	/
SMILES	CHT block	TMEM16A inh	ANO1 activ	CHT PAM	CHT act confirm	HEK293 MP dye
C=CCn1cc(C(=O)OCC)c(=O)c2ccc(F)cc21	i	i	i	i	37*	-43*
Cc1cc(S(=O)(=O)n2[nH]c(=O)c(CCO)c2C)c(Cl)cc1Cl	i	i	i	i	/	/
COc1cc(-c2nnc(SCC(=O)N(Cc3ccccc3)C(C)(C)C)o2)cc(OC)c1OC	i	i	i	7.9*	1	i
Cc1ccc(CNC(=O)c2ccc(NS(=O)(=O)c3cccs3)cc2)cc1	i	i	i	i	/	/
Cc1ccc(Cn2c(SCCN3CCCCC3)nc3c2c(=O)[nH]c(=O)n3C)cc1	i	i	i	6.5*	53*	-50*
Cc1cccc2nc(CSC(=N)N)c(Br)n12	i	i	i	i	28*	-38*
COc1ccc(C(=O)N/N=C/c2ccccn2)cc1OC	i	i	i	10*	54*	-66*
Cc1cc(NC(=O)c2ccc3c(c2)C(=O)N(Cc2cccnc2)C3=O)no1	i	i	i	i	26*	-27*
O=C(NCc1cccnc1)c1nc(-c2ccc(C(F)(F)F)cc2)no1	i	i	i	i	/	/
Cc1nc2ccccc2c2oc(C(=O)NCCN3CCCCC3C)cc12 (stereo unspecified)	i	i	i	i	34*	i
Cc1cccc(NC(=S)NCCN2CCOCC2)c1	i	i	i	i	/	/
C=CCOc1cccc(/C=N/NC(=O)CN(c2cc(Cl)ccc2OC)S(=O)(=O)c2ccc(C)c([N+](=O)[O-])c2)c1	i	i	i	i	7	i
O=C(O)CCC(=O)Nc1nnc(C(F)(F)F)s1	i	i	i	i	/	/
Cc1ccc(C(=O)Nc2cccc(C(=O)NCc3ccccc3)c2)o1	i	i	i	i	/	/
CCCC[C@@H]1C[C@H]1[C@@H](NC(=O)c1cccs1)c1ccc(Cl)cc1	i	i	/	i	29*	i
Cc1cc(NC(=O)COc2ccccc2)ccc1Cl	i	i	i	i	/	/
COc1ccc(/C=C/C(=O)NC(C)CCc2ccccc2)cc1 (stereo unspecified)	i	i	i	i	35*	i
CCC(=O)c1ccc(OCC(O)Cn2c(C)nc3ccccc32)cc1 (stereo unspecified)	i	i	i	i	/	/
Cc1ccc(N(C)C(=O)C2CCCN2S(=O)(=O)c2ccc3c(c2)n(C)c(=O)c(=O)n3C)cc1 (stereo unspecified)	i	i	i	6.5*	24*	-44*
Cc1noc(C)c1CCC(=O)Nc1c(C(C)C)cccc1C(C)C	/	/	i	/	/	/
COCC(=O)N(C)c1nnc(-c2cnc(C)cn2)s1	i	i	i	6.4*	59*	-55*
CC[n+]1c(/C=C/Nc2ccccc2)oc2ccccc21	i	i	i	i	41*	-35*
COc1ccc(-c2nc3cnccn3c2Nc2ccc3c(c2)OCO3)cc1	i	i	i	6.4*	48*	-29*
